Test results published in PubChem BioAssay AID651871 (Sanford-Burnham Center for Chemical Genomics, 2012).
Values joined by “and” are separate entries in the source; they are usually repeats but may differ in a detail not shown here. Equal values may be shown once.

Test system: HL-1
Assay: protection of cardiomyocytes from stress damage, SAR follow-up, cell-based, panel, H9c2 and HL-1, ATP luminescence, set 2 (AID 651871);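 also: cells exposed to stressor for 2 h before ATP readout; reference of the scale not given here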
Details: H9c2/HL-1 cardiomyocytes, 2-deoxyglucose stress, with 2-deoxyglucose
[1] = run 6, at 79 µM (top of the series)

Row | SMILES | activity (protection/inhibition) [1] [%] | activity (protection/inhibition) (run 6, at 19.8 µM (top of the series))
1 | COc1ccc2nc(-c3cc(OC)c(OC)c(OC)c3)cc(C(=O)NCC(=O)Nc3ccc(C(C)=O)cc3)c2c1 | 61.1 | 
2 | CCOC(=O)c1cccc(NC(=O)CNC(=O)c2cc(-c3cc(OC)c(OC)c(OC)c3)nc3ccccc23)c1 | 74.8 | 
3 | COc1ccc2c(c1OC)C(=O)N1c3ccccc3C(=O)N(Cc3cccc(Cl)c3Cl)C21 (centres undefined) | -11.4 | 29.6% and 37.4%
